Results reported in PubChem BioAssay (Tox21).
Several values for one entry are separate records, joined by “and”; a condition that tells them apart may be missing. Equal values may be shown once. Some compounds were tested as several samples or in several runs, with calls that do not always agree. Activity calls are given as the source filed them. Unless noted, the call rests on the fitted dose curve; in most records, active means well fitted curve in the direction sought with a large enough effect in the repeat runs; inconclusive means weak or mixed curves; inactive means no such curve, though single readings can be large; an effect the other way counts as inactive or inconclusive.

Tests used:
[1] = qHTS assay to test for compound auto fluorescence at 535 nm (green) in HEK293 cells (AID 720680)
[2] = qHTS assay to test for compound auto fluorescence at 460 nm (blue) in HEK293 cell free culture (AID 720681)
How it was run: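 Test compounds were pinned into cell-free culture medium (DMEM with 10% FBS) and fluorescence was read directly at Ex/Em 405/460 nm. Signals were expressed as fluorescence equivalents of triamterene, with DMSO vehicle as control.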

[3] = qHTS assay to test for compound auto fluorescence at 535 nm (green) in HEK293 cell free culture (AID 720682)
How it was run: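 Fluorescein serves as the green reference fluorophore; each compound's intrinsic emission at 535 nm (excitation 485 nm) is reported as an equivalent amount of that dye, measured in serum-containing DMEM without cells.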

[4] = qHTS assay to test for compound auto fluorescence at 590 nm (red) in HEK293 cell free culture (AID 720683)
How it was run: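 Tox21 10K library compounds were pinned into cell-free DMEM with 10% FBS and fluorescence was read at excitation 540 nm. Activity is expressed as Rose Bengal sodium equivalency.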

[5] = qHTS assay to test for compound auto fluorescence at 590 nm (red) in HepG2 cell free culture (AID 720684)
How it was run: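 Red fluorescence (540 nm excitation, 590 nm emission) was measured after compound transfer into cell-free MEM supplemented with 10% FBS. Values are equivalencies against Rose Bengal sodium.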

[6] = qHTS assay to test for compound auto fluorescence at 460 nm (blue) in HepG2 cell free culture (AID 720685)
How it was run: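 Compound (23 nL) or DMSO pinned into cell-free MEM with 10% FBS; blue fluorescence read at 405/460 nm excitation/emission, expressed as auto-fluorescence equivalency to triamterene.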

[7] = qHTS assay to test for compound auto fluorescence at 535 nm (green) in HepG2 cell free culture (AID 720686)
[8] = qHTS assay to test for compound auto fluorescence at 460 nm (blue) in HepG2 cells (AID 720687)
How it was run: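 Cells (2,000/well in MEM with 10% FBS) attached overnight at 37 C, then were exposed to compound or DMSO for 1 hr at 37 C, 5% CO2. Fluorescence read at Ex/Em 405/460 nm, expressed as triamterene-equivalent signal.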

[9] = molecular target: Glucocorticoid receptor (Homo sapiens) (UniProt P04150); experiment: qHTS assay to identify small molecule agonists of the glucocorticoid receptor (GR) signaling pathway (AID 720691; active means well fitted activation curve with a large enough effect in the signal ratio in the repeat runs, not every such curve was filed as active; inconclusive means weak or mixed curves, or effect the other way; inactive means no such curve, though single readings can be large or run the other way; the % refers to the signal ratio; further: potency means the concentration at half of the fitted maximal effect); conditions: GR-bla HeLa, beta-lactamase reporter ratio, 18 h; activation: at 62.4 µM (top of the series) unless noted
Chain of Glucocorticoid receptor (Homo sapiens) (P04150 whole entry, looked up): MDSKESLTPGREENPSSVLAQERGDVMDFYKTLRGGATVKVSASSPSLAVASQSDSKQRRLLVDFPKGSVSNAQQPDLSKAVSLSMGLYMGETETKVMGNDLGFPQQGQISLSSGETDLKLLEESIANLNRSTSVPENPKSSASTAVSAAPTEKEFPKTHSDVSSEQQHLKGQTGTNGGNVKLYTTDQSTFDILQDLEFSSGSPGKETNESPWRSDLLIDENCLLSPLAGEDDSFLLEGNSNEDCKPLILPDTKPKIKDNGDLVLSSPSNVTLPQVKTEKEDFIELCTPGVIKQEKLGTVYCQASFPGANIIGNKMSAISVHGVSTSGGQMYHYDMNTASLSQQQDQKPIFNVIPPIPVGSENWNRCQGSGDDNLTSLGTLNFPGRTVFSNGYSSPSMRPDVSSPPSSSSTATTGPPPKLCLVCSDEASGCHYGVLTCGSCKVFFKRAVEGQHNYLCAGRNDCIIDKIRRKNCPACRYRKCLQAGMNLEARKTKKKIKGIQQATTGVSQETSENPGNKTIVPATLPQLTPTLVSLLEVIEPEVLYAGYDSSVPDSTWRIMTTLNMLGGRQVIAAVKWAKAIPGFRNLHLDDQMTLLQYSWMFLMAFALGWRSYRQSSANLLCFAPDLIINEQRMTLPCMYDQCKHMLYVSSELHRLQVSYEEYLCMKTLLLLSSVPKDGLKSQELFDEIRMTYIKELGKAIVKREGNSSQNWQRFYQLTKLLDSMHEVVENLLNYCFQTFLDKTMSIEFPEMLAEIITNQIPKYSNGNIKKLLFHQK
How it was run: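 Agonist mode in a HeLa line carrying a GRE-controlled beta-lactamase reporter. Compounds act for 18 h at 37 C before a 2 h room-temperature FRET substrate step and fluorescence reading.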

[10] = molecular target: Glucocorticoid receptor (Homo sapiens) (UniProt P04150); experiment: qHTS assay to identify small molecule antagonists of the glucocorticoid receptor (GR) signaling pathway (AID 720692; active means well fitted inhibition curve with a large enough effect in the signal ratio in the repeat runs, not every such curve was filed as active; inconclusive means weak or mixed curves, or effect the other way; inactive means no such curve, though single readings can be large or run the other way; the % refers to the signal ratio)
How it was run: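 Cells plated, rested 4 h at 37 C/5% CO2; compounds in DMSO pin-transferred; dexamethasone added to 5 nM final; 18 h at 37 C; B/G FRET substrate added, 2 h room temperature; fluorescence measured.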

[11] = qHTS assay to identify small molecule antagonists of the glucocorticoid receptor (GR) signaling pathway - cell viability counter screen (AID 720693); further: nearly all actives have a fitted effect of over 55% in size
[12] = qHTS assay for identifying genotoxic compounds that show differential cytotoxicity against isogenic chicken DT40 cell lines with known DNA damage response pathways - wild type cell line (AID 743012); further: nearly all actives have a fitted effect of over 60% in size; further: potency means the concentration at half of the fitted maximal effect
How it was run: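 Cells (DT40 wild type, 300/well) are treated with DMSO-dissolved compounds after a ~0.5 h pre-incubation and kept 40 h at 37 C/5% CO2. Viability is then measured by CellTiter-Glo luminescence following 30 min at room temperature.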

[13] = qHTS assay for identifying genotoxic compounds that show differential cytotoxicity against isogenic chicken DT40 cell lines with known DNA damage response pathways - Rev3 mutant cell line (AID 743014); further: nearly all actives have a fitted effect of over 55% in size; further: potency means the concentration at half of the fitted maximal effect
[14] = qHTS assay for identifying genotoxic compounds that show differential cytotoxicity against isogenic chicken DT40 cell lines with known DNA damage response pathways - Rad54/Ku70 mutant cell line (AID 743015); further: nearly all actives have a fitted effect of over 60% in size; further: potency means the concentration at half of the fitted maximal effect
[15] = qHTS assay to identify small molecule antagonists of the androgen receptor (AR) signaling pathway - cell viability counter screen (AID 743033; further: nearly all actives have a fitted effect of over 45% in size; further: potency means the concentration at half of the fitted maximal effect)
[16] = qHTS assay to identify small molecule antagonists of the androgen receptor (AR) signaling pathway using the MDA cell line - cell viability counter screen (AID 743041; further: nearly all actives have a fitted effect of over 45% in size; further: potency means the concentration at half of the fitted maximal effect)
How it was run: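 MDA-kb2 AR-luc human breast carcinoma cells (MMTV-luciferase, AR/GR responsive) were treated with compounds plus R1881 agonist for 16 h at 37 °C. Viability was read as CellTiter-Fluor fluorescence in the same wells as the reporter assay.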

[17] = molecular target: Androgen receptor (Homo sapiens) (UniProt P10275); experiment: qHTS assay to identify small molecule antagonists of the androgen receptor (AR) signaling pathway (AID 743035; active means well fitted inhibition curve with a large enough effect in the signal ratio in the repeat runs, not every such curve was filed as active; inconclusive means weak or mixed curves, or effect the other way; inactive means no such curve, though single readings can be large or run the other way; the % refers to the signal ratio)
Chain of Androgen receptor (Homo sapiens) (P10275 whole entry, looked up): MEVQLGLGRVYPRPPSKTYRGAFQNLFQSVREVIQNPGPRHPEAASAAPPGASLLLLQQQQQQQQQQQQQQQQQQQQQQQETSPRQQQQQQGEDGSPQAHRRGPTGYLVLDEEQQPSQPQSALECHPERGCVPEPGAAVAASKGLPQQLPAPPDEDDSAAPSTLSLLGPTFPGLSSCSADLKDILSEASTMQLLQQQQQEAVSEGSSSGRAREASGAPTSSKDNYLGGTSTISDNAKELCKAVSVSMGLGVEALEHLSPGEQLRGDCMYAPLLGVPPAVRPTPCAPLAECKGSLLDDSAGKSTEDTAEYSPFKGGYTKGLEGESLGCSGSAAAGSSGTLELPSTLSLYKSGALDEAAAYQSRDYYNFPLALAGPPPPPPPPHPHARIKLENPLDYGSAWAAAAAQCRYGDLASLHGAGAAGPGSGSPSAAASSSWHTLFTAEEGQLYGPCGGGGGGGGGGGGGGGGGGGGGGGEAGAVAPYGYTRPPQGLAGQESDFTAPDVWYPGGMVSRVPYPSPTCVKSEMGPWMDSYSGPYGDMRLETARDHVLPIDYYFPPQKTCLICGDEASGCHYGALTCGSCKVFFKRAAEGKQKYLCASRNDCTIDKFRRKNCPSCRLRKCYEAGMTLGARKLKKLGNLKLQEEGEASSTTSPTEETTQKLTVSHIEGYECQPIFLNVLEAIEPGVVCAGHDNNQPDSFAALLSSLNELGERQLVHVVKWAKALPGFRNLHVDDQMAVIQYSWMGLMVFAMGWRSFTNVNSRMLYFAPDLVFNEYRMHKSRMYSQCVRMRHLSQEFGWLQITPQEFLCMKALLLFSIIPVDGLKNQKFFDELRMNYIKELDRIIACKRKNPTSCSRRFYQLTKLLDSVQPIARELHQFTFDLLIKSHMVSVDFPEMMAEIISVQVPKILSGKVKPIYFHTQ
How it was run: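 Antagonism is scored as loss of R1881-driven beta-lactamase reporter expression in HEK293 cells carrying the reporter under a UAS element, after 16 h co-treatment at 37C and a 2 h room-temperature FRET substrate read.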

[18] = molecular target: Androgen receptor (Homo sapiens) (UniProt P10275); experiment: qHTS assay to identify small molecule agonists of the androgen receptor (AR) signaling pathway (AID 743036; active means well fitted activation curve with a large enough effect in the signal ratio in the repeat runs, with a control signal flat, not every such curve was filed as active; inconclusive means weak or mixed curves, or effect the other way; inactive means no such curve, though single readings can be large or run the other way; the % refers to the signal ratio)
How it was run: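 Fluorescence from a beta-lactamase FRET substrate served as read-out in AR-UAS-bla GripTite HEK293 cells. Cells were treated with DMSO-dissolved compounds for 16 h at 37C, then with LiveBLAzer B/G substrate for 2 h at room temperature.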

[19] = molecular target: Androgen receptor (Homo sapiens) (UniProt P10275); experiment: qHTS assay to identify small molecule agonists of the androgen receptor (AR) signaling pathway using the MDA cell line (AID 743040; further: nearly all actives have a fitted effect of over 20% in size)
How it was run: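 MDA-kb2 breast carcinoma cells stably carrying an MMTV-driven luciferase reporter (AR- and GR-responsive) were seeded and held 5 h at 37C, 0% CO2, then exposed to compounds in DMSO for 16 h. Luminescence was read 30 min after ONE-Glo addition.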

[20] = molecular target: Androgen receptor (Homo sapiens) (UniProt P10275); experiment: qHTS assay to identify small molecule antagonists of the androgen receptor (AR) signaling pathway using the MDA cell line (AID 743042; further: nearly all actives have a fitted effect of over 55% in size)
How it was run: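 MDA-kb2 cells (human breast carcinoma, stably carrying an MMTV-luciferase reporter responsive to AR and GR) were plated at 3,000 cells/well and preincubated 5 hr at 37C, then given compound plus R1881 agonist for 16 h. ONE-Glo luminescence was read.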

Measured: Potency

OCC#CCO
inactive and 54.5 µM (active): [12] | [13]
inactive and 48.6 µM (active): [14]
not listed: [17] | [18] | [19] | [20]
inactive: all other assays above

C=C1CC[C@H](O)CC1=C/C=C1\CCC[C@]2(C)[C@@H]([C@H](C)/C=C/[C@H](C)C(C)C)CC[C@@H]12
active: [12] 10.6 µM and 13.6 µM and 30.6 µM | [13] 12.1 µM and 24.3 µM | [14] 13.3 µM and 13.6 µM and 27.3 µM
inactive and 43.3 µM (active): [15]
not listed: [10] | [11] | [17] | [18] | [19] | [20]
inactive: all other assays above

Clc1cc(Cl)c(Cl)cc1Cl
not listed: [17] | [18] | [19] | [20]
inactive: all other assays above

OC[C@@H](O)[C@H](O)[C@H](O)[C@@H](O)CO
not listed: [9] | [10] | [17] | [18] | [19] | [20]
inactive: all other assays above

O=C1CCCCC1
inactive: all assays above

CC(C)(C)C1CCC(O)CC1 (stereo not drawn)
not listed: [17] | [18] | [19] | [20]
inactive: all other assays above

CCCCOCCO
not listed: [17] | [18] | [19] | [20]
inactive: all other assays above

NC(=O)NNc1ccccc1
not listed: [12] | [13] | [14] | [17] | [18] | [19] | [20]
inactive: all other assays above

OC1CCCC1
not listed: [5] | [17] | [18] | [19] | [20]
inactive: all other assays above

Cc1cc(O)c2c(c1)C(=O)c1cc(O)cc(O)c1C2=O
active: [12] 27.3 µM | [14] 1.68 µM and 3.06 µM
inactive and 38.6 µM (active): [13]
12 µM (active) and inactive: [15]
not listed: [5] | [10] | [17] | [18] | [19] | [20]
inactive: all other assays above

Cc1cc(NS(=O)(=O)c2ccc(N)cc2)no1
not listed: [5] | [8] | [17] | [18] | [19] | [20]
inactive: all other assays above

CCCCC(CC)COC(C)=O (stereo not drawn)
not listed: [5] | [17] | [18] | [19] | [20]
inactive: all other assays above

COC(=O)c1ccccc1O
not listed: [5] | [9] | [10] | [17] | [18] | [19] | [20]
inactive: all other assays above

O=C1O[C@H](CO)[C@@H](O)[C@H](O)[C@H]1O
not listed: [8] | [17] | [18] | [19] | [20]
inactive: all other assays above

O=C(c1cc(O)c(O)c(O)c1)c1ccc(O)c(O)c1O
active: [12] 48.4 µM and 13.7 µM | [13] 30.5 µM and 13.7 µM | [14] 30.5 µM and 13.7 µM
not listed: [5] | [8] | [10] | [17] | [18] | [19] | [20]
inactive: all other assays above

CC1(C)O[C@@H]2C[C@H]3[C@@H]4C[C@H](F)C5=CC(=O)CC[C@]5(C)[C@H]4[C@@H](O)C[C@]3(C)[C@]2(C(=O)CO)O1
active: [9] 18.2 nM [inconclusive] and 3.9 nM
not listed: [5] | [8] | [10] | [17] | [18] | [19] | [20]
inactive: all other assays above

CN(C)c1ccc(C(=N)c2ccc(N(C)C)cc2)cc1
inactive: [1] | [3] | [4] | [6] | [7] | [9] | [11]
active: [12] 5.38 µM and 11.7 µM | [13] 2.4 µM and 8.31 µM | [14] 3.81 µM and 11.7 µM | [15] 34.2 µM and 37.4 µM | [16] 60.4 µM

OCC1CCCO1 (stereo not drawn)
not listed: [5] | [17]
inactive: all other assays above

O=[N+]([O-])C(CO)(CO)CO
inactive and 68.6 µM (active): [12] | [14]
not listed: [8] | [9] | [10] | [17] | [18] | [19] | [20]
inactive: all other assays above

Cc1ccc(C(=O)O)o1
not listed: [5] | [8] | [17] | [18] | [19] | [20]
inactive: all other assays above

CCCCC(CC)COC(=O)/C=C\C(=O)OCC(CC)CCCC (stereo not drawn)
not listed: [8] | [10]
inactive: all other assays above

CC(C)n1c(/C=C/[C@@H](O)C[C@@H](O)CC(=O)O)c(-c2ccc(F)cc2)c2ccccc21
active: [12] 1.06 µM and 6.11 µM | [13] 9.4 nM and 3.06 µM | [14] 3.35 µM and 8.63 µM
inactive: [1] | [2] | [3] | [4] | [5] | [6] | [7] | [11] | [16]

CCC(=O)O
not listed: [8] | [17] | [18] | [19] | [20]
inactive: all other assays above

Cc1ccc(C)c(C)c1
not listed: [8]
inactive: all other assays above

CC(=O)CCc1ccccc1
not listed: [8] | [9] | [10] | [17] | [18] | [19] | [20]
inactive: all other assays above

Cc1cc(=O)[nH]c(C(C)C)n1
not listed: [5]
inactive: all other assays above

C=C(C)C(=O)OCCC[Si](OC)(OC)OC
not listed: [5] | [11] | [17] | [18] | [19] | [20]
inactive: all other assays above

Oc1ccc(OCc2ccccc2)cc1
active: [12] 2.54 µM and 8.45 µM | [13] 2.85 µM and 5.33 µM | [14] 4.52 µM and 11.9 µM
not listed: [5] | [10] | [17]
inactive: all other assays above

CS(=O)(=O)c1ccc([C@@H](O)[C@@H](CO)NC(=O)C(Cl)Cl)cc1
active: [12] 4.52 µM and 4.92 µM | [13] 7.17 µM and 4.38 µM | [14] 7.17 µM and 4.92 µM
not listed: [5] | [17] | [18] | [19] | [20]
inactive: all other assays above

CCCCCCOC(C)=O
active: [13] 54.5 µM | [14] 61.1 µM
not listed: [5] | [17] | [18] | [19] | [20]
inactive: all other assays above

CCCCCCCCC
not listed: [5] | [17] | [18] | [19] | [20]
inactive: all other assays above

C=CC(=O)OCCCCCCCC(C)C
inactive and 27.3 µM (active): [14]
inactive and 48.5 µM (active): [12]
inactive and 54.4 µM (active): [13]
not listed: [8] | [9] | [10]
inactive: all other assays above
